# For some of these results: Measured potencies and affinities stand elsewhere.
# Key:
# Parameters in all cases: scale not given: direction of the effect not stated beside the values
# [1] = biological target: Protein translocase subunit SecA (Escherichia coli (strain K12)) (UniProt P10408); assay: Assay to Identify E. coli SecA ATPase Inhibitors; assay type: functional; conditions: 30 µM
# [2] = biological target: T1, Ubiquitin-activating enzyme e1, putative (Leishmania donovani (strain BPK282A1)) (UniProt E9BSI1); assay: Leishmania donovani Ubiquitin Activating Enzyme (LdE1); assay type: functional; conditions: 30 µM
# T1 sequence (whole entry): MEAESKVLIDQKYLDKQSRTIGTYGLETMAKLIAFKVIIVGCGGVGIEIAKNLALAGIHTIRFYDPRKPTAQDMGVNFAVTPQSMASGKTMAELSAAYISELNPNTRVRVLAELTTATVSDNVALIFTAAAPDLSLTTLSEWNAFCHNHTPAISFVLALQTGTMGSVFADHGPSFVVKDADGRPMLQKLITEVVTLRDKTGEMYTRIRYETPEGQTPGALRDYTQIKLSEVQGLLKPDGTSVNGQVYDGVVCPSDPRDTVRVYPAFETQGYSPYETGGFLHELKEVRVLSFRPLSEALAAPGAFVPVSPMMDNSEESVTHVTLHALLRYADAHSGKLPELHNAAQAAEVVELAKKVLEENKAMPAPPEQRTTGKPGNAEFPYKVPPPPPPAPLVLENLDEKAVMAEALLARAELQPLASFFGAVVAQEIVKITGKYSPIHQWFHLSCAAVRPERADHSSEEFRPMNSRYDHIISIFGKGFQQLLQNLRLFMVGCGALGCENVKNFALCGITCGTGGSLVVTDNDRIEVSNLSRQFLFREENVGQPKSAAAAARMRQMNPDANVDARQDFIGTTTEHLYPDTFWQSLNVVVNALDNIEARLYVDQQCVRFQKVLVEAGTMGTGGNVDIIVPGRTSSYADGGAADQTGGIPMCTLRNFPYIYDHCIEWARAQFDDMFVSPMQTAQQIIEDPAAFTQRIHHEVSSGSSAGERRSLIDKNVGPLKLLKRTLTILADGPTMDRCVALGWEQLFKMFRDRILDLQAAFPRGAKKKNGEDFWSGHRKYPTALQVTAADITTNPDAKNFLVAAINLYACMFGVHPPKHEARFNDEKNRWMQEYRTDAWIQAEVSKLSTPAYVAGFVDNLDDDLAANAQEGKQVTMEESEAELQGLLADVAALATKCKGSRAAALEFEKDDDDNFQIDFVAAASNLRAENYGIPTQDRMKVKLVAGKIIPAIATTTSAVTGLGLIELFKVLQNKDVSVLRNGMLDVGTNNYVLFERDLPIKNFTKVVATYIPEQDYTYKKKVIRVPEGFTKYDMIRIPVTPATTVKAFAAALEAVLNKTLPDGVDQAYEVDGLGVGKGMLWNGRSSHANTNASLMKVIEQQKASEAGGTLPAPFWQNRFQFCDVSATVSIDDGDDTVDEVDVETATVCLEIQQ
# [3] = biological target: AMP-activated protein kinase, AMPK (Homo sapiens) (UniProt P54646+O43741+P54619+Q9UGJ0+Q9Y478+Q13131+Q9UGI9); assay: AMP-dependent Kinase enzyme assay. An in vitro enzyme assay that detects ADP turnover that is directly proportional to AMPK activity. This uses naive AMPK that is activated during the assay with MK-8722; assay type: functional; conditions: 30 µM
# [4] = biological target: Sialic acid-binding Ig-like lectin 9 (Homo sapiens) (UniProt Q9Y336); assay: Hs-Siglec9 ALPHAscreen SOP 20170721; conditions: 10 µM
# Chain of Sialic acid-binding Ig-like lectin 9 (Homo sapiens) (Q9Y336 whole entry): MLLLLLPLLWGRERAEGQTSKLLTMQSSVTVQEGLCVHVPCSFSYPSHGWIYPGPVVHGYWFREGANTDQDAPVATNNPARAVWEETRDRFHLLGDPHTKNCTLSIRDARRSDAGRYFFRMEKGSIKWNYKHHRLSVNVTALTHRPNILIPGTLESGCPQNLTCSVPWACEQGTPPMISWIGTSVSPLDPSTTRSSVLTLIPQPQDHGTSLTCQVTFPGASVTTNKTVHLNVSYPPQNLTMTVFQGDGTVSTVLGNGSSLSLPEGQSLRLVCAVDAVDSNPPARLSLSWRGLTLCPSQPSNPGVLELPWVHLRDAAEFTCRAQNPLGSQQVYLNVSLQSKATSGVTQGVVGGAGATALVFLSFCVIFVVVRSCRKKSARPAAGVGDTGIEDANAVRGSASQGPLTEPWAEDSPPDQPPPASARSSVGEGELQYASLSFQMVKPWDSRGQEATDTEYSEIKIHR
# Trypanosoma cruzi = assay: Trypanosoma cruzi phosphomannomutase and mannose-1-phosphate guanylyltransferase assay; assay type: functional; conditions: 10 µM
# [5] = biological target: T2, Arginase-2, mitochondrial (Homo sapiens) (UniProt P78540); assay: in vitro enzyme assay to detect the production of urea directly proportional to the activity of Arginase II; assay type: functional; conditions: 33.3 µM; further: in the data most compounds retested in dose-response had high values
# T2 sequence (whole entry): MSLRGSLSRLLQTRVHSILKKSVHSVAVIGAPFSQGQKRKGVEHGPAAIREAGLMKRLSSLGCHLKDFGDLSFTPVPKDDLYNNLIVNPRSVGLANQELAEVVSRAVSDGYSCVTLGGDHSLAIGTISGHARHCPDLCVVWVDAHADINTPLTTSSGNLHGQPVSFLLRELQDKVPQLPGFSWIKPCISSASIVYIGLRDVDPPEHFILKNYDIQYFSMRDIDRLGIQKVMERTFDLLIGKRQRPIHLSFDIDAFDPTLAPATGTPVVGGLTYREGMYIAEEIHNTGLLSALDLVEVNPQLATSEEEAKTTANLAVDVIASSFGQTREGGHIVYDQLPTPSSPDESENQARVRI
# [6] = biological target: T3, Proteasome subunit beta (Trypanosoma cruzi) (UniProt O96673); assay: Trypanosoma cruzi proteasome chymotrypsin-like activity (TcProtChymo) assay.; further: in the data most compounds retested in dose-response had high values; assay type: functional; conditions: 9.37 µM
# T3 sequence (whole entry): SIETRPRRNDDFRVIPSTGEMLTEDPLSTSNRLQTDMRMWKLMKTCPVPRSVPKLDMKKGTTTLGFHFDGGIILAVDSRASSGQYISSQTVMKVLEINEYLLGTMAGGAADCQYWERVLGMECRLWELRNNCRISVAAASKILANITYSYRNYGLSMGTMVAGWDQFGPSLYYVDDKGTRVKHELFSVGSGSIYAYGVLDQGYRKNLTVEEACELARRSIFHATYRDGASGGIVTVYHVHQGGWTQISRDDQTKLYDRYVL
# Homo sapiens = organism: Homo sapiens; assay: To identify inhibition of the IFN signalling (Jak-Stat) pathway via expression of an eGFP reporter gene under the control of an IFN-stimulated response element (ISRE) containing MxA promoter.; assay type: functional; conditions: 30 µM
# [7] = biological target: T4, Tyrosyl-tRNA synthetase, putative (Trypanosoma cruzi (strain CL Brener)) (UniProt Q4DSP6); assay: Trypanosoma cruzi tyrosyl tRNA synthetase (TcYRS) _High Tyrosine SOP; assay type: functional; conditions: 30 µM; further: in the data most compounds retested in dose-response had high values
# T4 sequence (whole entry): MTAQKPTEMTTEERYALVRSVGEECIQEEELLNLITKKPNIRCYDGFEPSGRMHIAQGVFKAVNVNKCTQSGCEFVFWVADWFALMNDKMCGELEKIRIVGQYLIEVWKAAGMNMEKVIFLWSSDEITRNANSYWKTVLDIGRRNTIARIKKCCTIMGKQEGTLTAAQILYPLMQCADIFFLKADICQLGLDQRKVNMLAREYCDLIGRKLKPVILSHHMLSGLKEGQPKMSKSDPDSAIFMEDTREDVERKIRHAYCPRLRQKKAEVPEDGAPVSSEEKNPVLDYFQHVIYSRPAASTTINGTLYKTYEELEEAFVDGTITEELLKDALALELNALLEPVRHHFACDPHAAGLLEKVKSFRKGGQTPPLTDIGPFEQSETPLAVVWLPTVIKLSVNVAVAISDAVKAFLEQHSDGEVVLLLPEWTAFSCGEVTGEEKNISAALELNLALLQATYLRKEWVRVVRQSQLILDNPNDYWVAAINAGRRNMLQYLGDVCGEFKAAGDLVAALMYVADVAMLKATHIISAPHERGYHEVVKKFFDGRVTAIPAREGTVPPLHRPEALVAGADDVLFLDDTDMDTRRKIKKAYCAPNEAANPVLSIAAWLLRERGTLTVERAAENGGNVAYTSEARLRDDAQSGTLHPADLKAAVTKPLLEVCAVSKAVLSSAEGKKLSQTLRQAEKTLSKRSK
# [8] = biological target: T4, Tyrosyl-tRNA synthetase, putative (Trypanosoma cruzi (strain CL Brener)); assay: Trypanosoma cruzi tyrosyl tRNA synthetase (TcYRS) SOP; assay type: functional; conditions: 30 µM
# [9] = biological target: Chromo domain-containing protein 1 (Saccharomyces cerevisiae (strain ATCC 204508 / S288c) (Baker's yeast)) (UniProt P32657); assay: ScCHD-1 Enzyme Inhibition Assay; assay type: functional; conditions: 30 µM; further: in the data most compounds retested in dose-response had high values
# Chain of Chromo domain-containing protein 1 (Saccharomyces cerevisiae (strain ATCC 204508 / S288c) (Baker's yeast)) (P32657 whole entry, the tested form may be a part): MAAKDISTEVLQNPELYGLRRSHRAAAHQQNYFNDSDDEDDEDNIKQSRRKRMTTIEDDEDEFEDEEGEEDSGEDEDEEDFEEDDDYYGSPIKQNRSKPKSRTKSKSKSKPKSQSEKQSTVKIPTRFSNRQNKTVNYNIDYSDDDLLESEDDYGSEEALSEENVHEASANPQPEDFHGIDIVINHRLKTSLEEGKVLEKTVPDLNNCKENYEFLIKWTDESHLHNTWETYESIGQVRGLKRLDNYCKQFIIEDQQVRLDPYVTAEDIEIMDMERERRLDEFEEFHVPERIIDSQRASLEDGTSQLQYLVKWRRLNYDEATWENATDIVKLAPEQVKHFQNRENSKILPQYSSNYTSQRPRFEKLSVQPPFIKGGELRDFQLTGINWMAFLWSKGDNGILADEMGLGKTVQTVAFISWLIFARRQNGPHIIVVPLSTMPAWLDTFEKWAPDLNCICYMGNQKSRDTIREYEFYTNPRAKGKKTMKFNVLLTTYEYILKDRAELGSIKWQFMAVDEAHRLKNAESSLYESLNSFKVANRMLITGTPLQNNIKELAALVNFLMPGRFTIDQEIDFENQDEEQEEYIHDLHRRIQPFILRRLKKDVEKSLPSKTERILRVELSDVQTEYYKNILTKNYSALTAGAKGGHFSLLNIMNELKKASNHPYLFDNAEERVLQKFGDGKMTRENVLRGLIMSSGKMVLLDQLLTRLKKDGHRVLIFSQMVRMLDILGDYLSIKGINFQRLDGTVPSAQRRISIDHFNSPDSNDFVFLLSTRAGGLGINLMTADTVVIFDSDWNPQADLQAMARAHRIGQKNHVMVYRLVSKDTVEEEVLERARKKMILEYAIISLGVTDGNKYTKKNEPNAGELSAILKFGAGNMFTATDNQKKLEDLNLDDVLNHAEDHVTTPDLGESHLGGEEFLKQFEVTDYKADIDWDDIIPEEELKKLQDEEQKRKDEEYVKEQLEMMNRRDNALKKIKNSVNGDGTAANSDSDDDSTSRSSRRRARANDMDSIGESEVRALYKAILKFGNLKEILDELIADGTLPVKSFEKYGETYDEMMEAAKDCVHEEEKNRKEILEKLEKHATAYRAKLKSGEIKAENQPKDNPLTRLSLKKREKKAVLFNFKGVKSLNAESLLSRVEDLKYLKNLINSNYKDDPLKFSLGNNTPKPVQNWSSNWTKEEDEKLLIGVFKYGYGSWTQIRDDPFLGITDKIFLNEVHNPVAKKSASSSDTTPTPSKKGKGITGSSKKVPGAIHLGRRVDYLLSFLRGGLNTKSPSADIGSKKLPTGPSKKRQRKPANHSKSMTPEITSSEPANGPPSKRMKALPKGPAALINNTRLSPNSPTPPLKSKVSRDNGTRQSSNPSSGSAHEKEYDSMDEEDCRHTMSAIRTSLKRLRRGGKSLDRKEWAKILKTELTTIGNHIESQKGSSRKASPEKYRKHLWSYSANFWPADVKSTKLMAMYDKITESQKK
# Chain of Protein translocase subunit SecA (Escherichia coli (strain K12)) (P10408 whole entry): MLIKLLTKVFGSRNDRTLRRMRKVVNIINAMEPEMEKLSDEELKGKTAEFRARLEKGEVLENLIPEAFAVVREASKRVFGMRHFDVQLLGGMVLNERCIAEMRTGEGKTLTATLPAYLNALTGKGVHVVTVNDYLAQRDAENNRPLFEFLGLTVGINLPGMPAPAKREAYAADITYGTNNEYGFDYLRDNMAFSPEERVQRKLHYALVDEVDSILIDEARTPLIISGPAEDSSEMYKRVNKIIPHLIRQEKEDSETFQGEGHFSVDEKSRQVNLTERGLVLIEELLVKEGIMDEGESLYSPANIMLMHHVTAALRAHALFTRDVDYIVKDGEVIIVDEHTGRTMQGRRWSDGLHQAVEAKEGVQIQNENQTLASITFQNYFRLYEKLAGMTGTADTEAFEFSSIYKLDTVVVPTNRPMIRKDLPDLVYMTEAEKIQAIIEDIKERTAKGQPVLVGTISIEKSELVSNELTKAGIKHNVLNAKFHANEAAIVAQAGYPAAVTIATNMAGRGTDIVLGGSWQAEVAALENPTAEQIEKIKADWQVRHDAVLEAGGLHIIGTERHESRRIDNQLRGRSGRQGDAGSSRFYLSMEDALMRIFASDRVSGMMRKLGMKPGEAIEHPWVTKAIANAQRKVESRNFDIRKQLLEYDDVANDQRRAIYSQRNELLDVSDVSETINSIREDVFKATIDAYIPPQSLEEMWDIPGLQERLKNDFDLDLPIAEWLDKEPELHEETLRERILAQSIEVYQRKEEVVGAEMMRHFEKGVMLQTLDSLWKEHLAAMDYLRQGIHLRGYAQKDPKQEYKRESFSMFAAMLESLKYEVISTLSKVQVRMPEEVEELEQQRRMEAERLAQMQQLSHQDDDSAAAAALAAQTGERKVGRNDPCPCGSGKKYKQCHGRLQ
SMILES,Percent Effect [1],Percent Effect [2],Percent Effect [3],Percent Effect [4],Percent Effect (Trypanosoma cruzi),Percent Effect [5],Percent Effect [6],Percent Effect (Homo sapiens),Percent Effect [7],Percent Effect [8],Percent Effect [9]
COCCn1cc(C(=O)N2CCCC2c2cc(C)no2)ccc1=O (stereo unspecified),-2.03%,8.11%,1.75%,2.51%,-0.965%,2.38%,9.48%,1.94%,7.94%,12.2%,-3.51%
CC(=O)N1CCNCC1c1cccc(C(=O)N(C)C)c1 (stereo unspecified),-0.644%,-6.76%,10.3%,-0.354%,-4.94%,4.41%,-3.43%,4.59%,1.07%,1.3%,0.199%
Cc1nccnc1N1CC[C@@H](NC(=O)c2cnccn2)[C@H](O)C1,-5.54%,13.5%,-3.54%,17.2%,7.53%,2.86%,3.62%,2.71%,2.65%,14.6%,-0.902%
CC(O)CN(CC(=O)NC(=O)NC1CC1)c1ccccc1 (stereo unspecified),-7.41%,15.6%,-2.19%,-7.69%,-2.64%,-3.16%,3.64%,6.08%,5.71%,2.35%,-17.8%
CN1CCC(Oc2ccc(NC(=O)c3cccc(Cl)c3)cc2)CC1,-5.92%,0%,6.08%,4.72%,3.05%,19.3%,10.2%,12.9%,-5.38%,1.24%,-3.75%
COc1ccc(CC(=O)N2CCCN(c3ccc(C#N)cc3)CC2)cc1,-3.96%,-5.26%,8.87%,-0.428%,-5.75%,-8.28%,11.8%,-1.35%,-3.19%,2.6%,-7.99%
Cc1cnn(CC2CCCN2C(=O)c2cc(C)no2)c1 (stereo unspecified),-7.95%,5.26%,-9.36%,0.94%,-8.12%,0.36%,-4.65%,2.42%,-0.493%,-8.64%,10.5%
Cc1ccc(CC(=O)N2CCCCC2c2nc(C)cs2)cn1 (stereo unspecified),-3.56%,3.8%,3.35%,-2.77%,-1.54%,4.52%,6.52%,4.76%,-4.17%,7.59%,-12.2%
O=C(NCCN1CCCCC1)c1scnc1Cl,-0.516%,15.8%,7.25%,-5.01%,-5.7%,3.24%,13.6%,3.91%,9.36%,16.1%,-5.64%
O=C(c1ccc2c(c1)OCO2)N1CCCSCC1CN1CCCC1 (stereo unspecified),-4.51%,7.79%,6.33%,7.89%,-1.08%,5.81%,8.53%,-0.0393%,8.47%,11.5%,-7.09%
Cc1n[nH]c(C2CN(CC(=O)NCc3ccco3)CCO2)n1 (stereo unspecified),-7.98%,0%,3.1%,-5.39%,-5.36%,-2.6%,6.8%,24.6%,-1.64%,-3.7%,-2.33%
